# HIF-2a inh: HIF-2a reporter inhibitors, primary screen, luminescence, 786-0 RCC cells. 786-0 RCC cells HIF-2a reporter, luciferase luminescence, overnight. inhibition, % at 18.8 µM. 0.72% of 360,000 active;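 active = inhibition of the luminescence signal of 40% or more relative to plate controls, in a single-dose primary screen at 18.75 µM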
# KKLEB cytotox: cytotoxicity in KKLEB CF airway cells, primary screen, cytotoxicity control for CF NF-kB inhibitor project, cell-based, uHTS, fluorescence assay plates; AID 602141, 2011; 0.36% of 360,000 active; activity change (cytotoxicity), % at 5 µM; KKLEB CF airway cells viability, ATPlite luminescence, overnight; active compounds read low; cells stimulated with P. aeruginosa culture filtrate;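 active = corrected activity change at or below -50% at 5 µM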
# PPC-1+TRAIL kill: compounds killing PPC-1 cancer cells with TRAIL present, primary screen, TRAIL potentiator project, ATPLite luminescence, uHTS; cell killing (% activity), % at 4 µM or 5 µM; PPC-1 cells + TRAIL, ATPLite viability luminescence; AID 1443, 2008; 0.41% of 220,000 active;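 active = cell killing above 50% in the first pass at 4 µM, then a duplicate retest at 5 µM averaging 50% or more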
# C8 TRAIL sens: viability loss with TRAIL in NB7+C8 cells, primary screen, TRAIL sensitizer project, cell-based, ATPlite luminescence. inhibition (viability loss, TRAIL sensitization), % at 10 µM. 1% of 360,000 active. AID 624354, 2012;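 active = compounds causing at least 50% loss of cell viability in the single-dose screen, relative to plate controls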
# iPSC survival up: enhancers of single-cell hiPSC survival, primary screen, ATPlite luminescence; 100% = ROCK inhibitor wells, 0% = DMSO; 0.044% of 360,000 active; survival enhancement, % at 20 µM; in the data active = survival enhancement above about 18%;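 also: cells exposed to compounds for 16 hours before the ATP read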
# CF NFkB inh: inhibitors of PAF-induced NF-kB signaling, primary screen, cell-based, GFP fluorescence, uHTS; KKLEB NF-kB-GFP reporter, GFP fluorescence overnight; inhibition, % at 5 µM; 0.86% of 360,000 active; AID 588850, 2011;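 active = at least 50% inhibition at 5 µM, scaled per plate between neutral and stimulator controls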;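 also: PAF is a Pseudomonas aeruginosa culture filtrate used as stimulus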
# CF NFkB inh conf: inhibitors of PAF-induced NF-kB signaling, retest, confirmation, cell-based, GFP fluorescence, single concentration; shares compounds with CF NFkB inh; KKLEB CF airway cells, overnight; inhibition, % at 5 µM; 64% of 1,300 active; in the data active = inhibition above about 40%;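 also: stimulus PAF is a Pseudomonas aeruginosa filtrate and not platelet activating factor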
# Numbers stand for hits; . = inactive; / = not tested or not shown. Compounds with a hit are over-represented: about 2.2% of the library has one in this group of screens.
SMILES,HIF-2a inh,KKLEB cytotox,PPC-1+TRAIL kill,C8 TRAIL sens,iPSC survival up,CF NFkB inh,CF NFkB inh conf
Cc1[nH]nc2nc(SCC(=O)NCCC3=CCCCC3)n(-c3ccc(Br)cc3)c(=N)c12,.,.,/,80,.,63,60
COc1ccc(-c2oc3ccc(-c4ccc5c(c4)OCO5)cc3c2C#CC2(O)CCCCC2)cc1,.,.,/,.,.,61,53
O=C(Nc1cccc(N2C(=O)C=CC2=O)c1)c1cccs1,.,.,/,.,.,.,/
O=C1NC(=O)C(=Cc2ccc(Cl)cc2Cl)S1,.,.,/,.,.,53.9,.
Clc1ccc(CN2C3=NCCCN3c3ccccc32)cc1Cl,.,.,.,.,.,.,/
COc1cc(-c2cnc3c(NC=O)cc(-c4ccc(C)cc4)cn23)cc(OC)c1OC,.,.,/,.,.,51,71
COc1ccc(CSc2nc(O)cc(=O)n2CC(C)C)cc1F,.,.,/,.,.,.,/
C[C@]12CCC(O)CC1CCC1C2CC[C@]2(C)C(c3cc(C(F)(F)F)n[nH]3)CCC12 (some centres not stated),.,.,.,.,.,56,71
Cc1cc(C)cc(Cn2ncc(Cl)c(Cl)c2=O)c1,/,/,.,/,/,/,/
COc1ccccc1NS(=O)(=O)c1ccc(-c2cnc(C3CC3)o2)cc1,.,.,/,.,.,54.1,70.5
Cc1cc2ccccn2c1C(=O)c1ccc(NN)c([N+](=O)[O-])c1,.,.,.,.,.,55.8,.
CC(CCCCC(=O)Nc1ccc(C(F)(F)F)cc1)NCCc1cnc[nH]1 (configuration not stated),/,/,.,/,/,/,/
Cc1nc([N+](=O)[O-])c(Sc2nc3ccc([N+](=O)[O-])cc3[nH]2)n1Cc1ccccc1,.,.,.,.,.,70,55
O=C(CCC1COc2ccccc2O1)Nc1ccc(Cl)cn1 (configuration not stated),.,.,.,.,.,60,48
COc1ccc(-c2ccc(F)cc2)cc1[C@H]1[C@H]2C=CC[C@@H](C)[C@@H]2C(=O)N1Cc1ccccc1,.,.,.,.,.,75,.
COc1ccc(C2=NN(C(=O)COc3ncnc4ccccc34)C(c3ccco3)C2)cc1 (configuration not stated),.,.,.,.,.,.,/
CC12CCC(=O)C=C1CCC1C2C(O)CC2(C)C1CCC2(O)C(=O)COC(=O)CCC1CCCC1 (configuration not stated),.,.,/,.,.,53,.
COc1cccc(-c2ccc3ncnc(NCc4cc(C)cs4)c3c2)c1,.,.,/,.,.,71,78
CCOCCCNC(=O)NC(=O)CN1CCN(S(=O)(=O)c2ccc3c(c2)OCCO3)CC1,.,.,.,.,.,.,/
Nc1ccccc1-c1nnc(-c2ccccc2N)n1N,.,.,.,.,.,.,/
CC1(C)CC(=O)c2sc(NC(=O)CCS(=O)(=O)c3ccccc3)nc2C1,.,.,.,.,.,68,.
COc1cc2c(Cc3ccccc3)cncc2cc1O,.,.,/,.,.,53,66
NC(c1ccccc1)c1csc(NC(=O)Nc2cccc(Cl)c2)n1 (configuration not stated),.,.,/,.,.,58.7,59.3
Cc1ccsc1CN(C)c1ncnc2ccc(-c3ccoc3)cc12,.,.,/,.,.,83.6,96.7
Cc1ccc(NS(=O)(=O)c2ccc(-c3cnc(C4CC4)o3)cc2)c(C)c1,.,.,/,.,.,65.1,65.1
SMILES,HIF-2a inh,KKLEB cytotox,PPC-1+TRAIL kill,C8 TRAIL sens,iPSC survival up,CF NFkB inh,CF NFkB inh conf
COc1ccc(C2NN=C(c3c[nH]c4ccccc34)C2O)cc1 (configuration not stated),.,.,/,.,.,.,/
O=C(NCc1ccccn1)C1CCCN(S(=O)(=O)c2cc(Cl)ccc2Cl)C1 (configuration not stated),.,.,/,56,.,87,.
COc1cccc(-c2ccc3ncnc(N(C)Cc4ccco4)c3c2)c1,.,.,/,.,.,.,/
COCC(=O)N[C@@H]1c2cc(OC)c(OC)cc2C[C@H]1OCc1ccccc1,.,.,/,.,.,.,/
Cc1cccc(NC(=O)c2cc(-c3ccc(C)s3)nc3ccccc23)n1,.,.,.,.,.,74,76
CCCCNC(=S)N(C)/N=C/c1ccc(OCC(=O)Nc2ccc(OC)cc2)c(OC)c1,.,.,.,.,.,54.0,.
CCCCNC(=S)N(C)/N=C/c1ccc(OCC(=O)Nc2c(C)cc(C)cc2C)c(OC)c1,.,.,.,.,.,.,/
Fc1ccc(-c2nnc(-c3ccc(Cl)cc3)o2)cc1,.,.,.,.,.,.,/
CCOc1cccc2sc(N(CCN(C)C)C(=O)CCS(=O)(=O)c3ccccc3)nc12,.,.,/,.,.,.,/
O=C1C2C3C=CC(C4CC34)C2C(=O)N1CCCCN1CCN(c2ccc(F)cc2)CC1 (configuration not stated),.,.,/,.,.,.,/
COc1ccc(-c2cc(NC=O)c3ncc(-c4ccc(C(C)=O)cc4)n3c2)cc1OC,.,.,/,.,.,50,.
CCC(=O)N1CCC1(C)C(=O)Nc1cc(OC)ccc1OC (configuration not stated),.,.,/,.,.,.,/
Cc1cc(NC(=O)c2ccc(Cl)cc2Cl)no1,.,.,/,.,.,.,/
COc1ccc(-c2[nH]n(-c3ccc([N+](=O)[O-])cc3)c(=O)c2C=NCc2ccccc2)cc1,.,.,.,.,.,50.5,.
Cc1cccc(CNc2ncnc3ccc(-c4ccoc4)cc23)c1,.,.,/,.,.,70,87
CCOc1ccc(-n2cc(-c3ccccc3)c3c(N4CCOCC4)ncnc32)cc1,.,.,.,.,.,91,95
c1coc(C2Nc3ccccc3C3OCCC23)c1 (configuration not stated),.,.,.,.,.,.,/
CCn1c(Oc2ccccc2F)nc2c1c(=O)n(C)c(=O)n2C,.,.,/,.,.,56,83
Cc1ccc2nc(SCC(=O)Nc3cc(C(F)(F)F)ccc3N3CCOCC3)[nH]c2c1,.,.,.,.,.,50,78
CCOc1cccc(-c2nnc3sc(C4CCCCC4)nn23)c1,.,.,.,.,.,66,85
Cc1oc2ccc(O)c(CN3CCOCC3)c2c1C(=O)c1ccc(Cl)cc1,.,.,.,.,.,.,/
O=C(CSc1nccc(=O)[nH]1)Nc1cc(C(F)(F)F)ccc1N1CCOCC1,.,.,/,.,.,.,/
